An excerpt weighted towards active compounds, which were near 11% of everything screened.
Pf growth 96h – P. falciparum growth inhibition at 96 hours | P. falciparum luciferase reporter growth, 96 h | AID 504834 | Potency, µM (series often up to 28.7 µM), without a hit: at the highest dose activity change, negative = inhibition, hits mostly inhibitors | 320,000 tested, 6.9% active; further: on the % scale 0 is the no-effect control and ±100 the full control effect
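Two-generation exposure (96 h) targets delayed-death phenotype. Reporter parasites carrying integrated firefly luciferase, in red cells at 2% hematocrit and 0.05% parasitemia final, kept at 37 C, 5% CO2; luminescence loss indicates inhibition.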
Sm TGR block – inhibitors of Schistosoma mansoni thioredoxin glutathione reductase. Potency, µM (highest dose often 114 µM), for inactives: at the highest dose activity change, negative = inhibition, hits mostly inhibitors. AID 485364. Q962Y6. 360,000 tested, 3% active. purified TGR, DTNB reduction, TNB absorbance 405 nm; further: on the % scale 0 is the no-effect control and ±100 the full control effect; nearly all actives have a fitted effect of over 60% in size
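First, TGR (20 nM dispensed) and NADPH were mixed with compound. Second, a 15 min room-temperature incubation followed. Third, further NADPH and then DTNB were added to start the reaction. Finally, TNB absorbance was monitored kinetically.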
Pf growth 48h – inhibits P. falciparum growth in the first generation, 48 h | P. falciparum luciferase growth in erythrocytes, 48 h | Potency, µM (top dose mostly 28.7 µM), inactives show at the top dose activity change, negative = inhibition, most hits filed as inhibitors | 310,000 tested, 5.9% active; further: on the % scale 0 is the no-effect control and ±100 the full control effect
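Luciferase-expressing P. falciparum in infected erythrocytes (2% hematocrit, 0.1% parasitemia final) in RPMI 1640/0.5% Albumax were exposed to compound for 48 hours at 37 C, 5% CO2; growth read as luminescence.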
AMA1 RON2 block – disrupts binding of P. falciparum AMA1 to RON2; AlphaScreen AMA1-biotinylated RON2 peptide binding; Potency, µM (titrated, usually from 58.2 µM), for inactives: at the top dose activity change, negative = inhibition, hits mostly inhibitors; 360,000 tested, 0.2% active;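 further: 0% = vehicle wells and -100% = peptide control; nearly all actives have a fitted effect of over 45% in size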
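AMA1 (3D7) with his tag at 25 nM final met compounds first, then biotinylated RON2 peptide at 25 nM; detection used donor plus acceptor beads, 10 µg/mL apiece, read by AlphaScreen after 30 min at room temperature.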
NS1 function inh – influenza NS1 inhibition. Potency, µM (highest dose often 46.1 µM), inactives show top-dose activity, positive = more growth. 270,000 tested, 0.4% active. AID 2326; calls by dose curve; further: actives are rising curves; nearly all actives have a fitted effect of over 50% in size
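A cell-based growth assay was used: compounds that relieve NS1-induced slow growth of budding yeast raise OD600. Assay medium was yeast nitrogen base with ammonium sulphate and -URA supplement, pH 6.0, with 2% galactose.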
* marks the source's active call; other numbers are inactive results; i = inactive; ? = inconclusive; . = no result shown; [ ] = remark or other dose. Unless noted, the call rests on the fitted dose curve; in most records, active means well fitted curve in the direction sought with a large enough effect; inconclusive means small, poorly fitted or top-dose-only effect, or another doubt; inactive means no such curve, though single readings can be large; an effect the other way counts as inactive or inconclusive. Potency means the concentration at half of the fitted maximal effect.

SMILES	Pf growth 96h	Sm TGR block	Pf growth 48h	AMA1 RON2 block	NS1 function inh
COc1ccc(Nc2nc(N)nc(CSC(=S)N3CCN(C)CC3)n2)cc1	?	30%	17%	-15%	2%
Cc1ccc(S(=O)(=O)N(C)c2ccc(OCC(=O)NCC3(N(C)C)CCCCC3)cc2)cc1	9.3µM*	-4%	9.3µM*	-14%	.
CCCN1CCN(C(=O)CN2C(=O)CC(C)(C)S(=O)(=O)c3ccccc32)CC1	15µM*	?	-17%	-18%	-3%
O=C(Nc1cc(C(F)(F)F)ccc1Cl)C1CCN(c2nnc(-n3cccc3)s2)CC1	11%	0%	8.3µM*	-1%	-1%
N#CC(C#N)=C1C=CC=CN1/C(=C\c1ccccc1)C(=O)c1cccs1	?	0.28µM*	0%	7%	?
Cc1ccc(N2C(=O)C3C4C=CC(CC4)C3C2=O)cc1[N+](=O)[O-] (centres undefined)	12%	50µM*	3%	-4%	-13%
CC(C)OCCCNC(=O)c1c(N)n(CC2CCCO2)c2nc3ccccc3nc12 (centres undefined)	?	-31%	3.3µM*	21%	-66%
CCC(CC)C(=O)Nc1ccc(Sc2ccc([N+](=O)[O-])cc2)cc1	?	3%	7.4µM*	-6%	-3%
COC(CSc1ncnc2c1oc1nc3c(cc12)COC(C)(C)C3)OC	?	28µM*	-4%	-1%	0%
N#Cc1cccc(-n2c(-c3ccccc3)nnc2-c2ccccc2)c1C#N	.	11%	5.2µM*	5%	26%
O=C(CNC(=O)c1ccc(Cl)cc1Cl)NCCCn1ccnc1	11%	5%	.	6%	3%
COc1cccc(C2CC(=O)N3CN(c4cccc(Cl)c4C)CSC3=C2C#N)c1OC (centres undefined)	0.93µM*	0%	.	-1%	-34%
CSc1nnc(Cn2c(=O)sc3ccccc32)n1C	?	-17%	-3%	7%	-2%
CC1CCN(S(=O)(=O)c2ccc(NC(=O)c3ccco3)cc2)CC1	10%	0%	3.7µM*	-3%	-13%
CC1(C)CC(N2CCN(CCO)CC2)=CC(=S)N1	-8%	40µM*	0%	1%	-4%
CCn1c(=O)n(CC)c2cc(N3CCCC3)c(NC(=O)c3cccc(OC)c3)cc21	0.74µM*	?	?	-18%	-12%
Cc1c(C(=O)NCc2ccc3c(c2)OCCO3)sc(=O)n1Cc1ccccc1F	.	.	.	-15%	.
Oc1ccc(-[n+]2c(-c3ccccc3)cc(-c3ccccc3)cc2-c2ccccc2)cc1	0.13µM*	-2%	0.37µM*	-12%	.
CC(=O)OCC(=O)Nc1ccc(N=Nc2ccccc2)cc1	i	7%	118%	-28%	-13%
Clc1cccc(C2Nc3cccc4cccc(c34)N2)c1	63%	3.2µM*	7.4µM*	-7%	30%
CC(C)(C)c1ccc(C[C@H](C(=O)O)N2C(=O)c3ccc(C(=O)O)cc3C2=O)cc1	12%	-3%	-10%	.	.
CCOC(=O)C1(Cc2ccccc2C)CCCN(C(=O)c2ccc3nccnc3c2)C1 (centres undefined)	-23%	-16%	13µM*	2%	-2%
NC(=O)c1cc(-c2ccccc2)nc(N2CCCCCC2)n1	13µM*	-3%	0%	27%	-47%
CCOC(=O)N1CCC(NC(=O)Cn2cc3c(n2)CCC(C)C3)CC1 (centres undefined)	48%	-1%	-8%	6%	0%
CC(=O)Nc1c(-c2ccccc2)nc2ccc(Cl)cn12	.	.	.	2%	.
SMILES	Pf growth 96h	Sm TGR block	Pf growth 48h	AMA1 RON2 block	NS1 function inh
C=CCn1c(SCC(=O)Nc2ccccc2OC)nnc1-c1ccco1	-28%	45µM*	-25%	.	-12%
CC1(C)Cc2c(sc3c2c(=N)n(Cc2ccco2)c(=O)n3CC(=O)Nc2cccc(Cl)c2)CO1	10µM*	-36%	?	-6%	?
COc1ccccc1C(=O)N=Nc1c(O)[nH]c2ccc([N+](=O)[O-])cc12	?	-8%	10µM*	-6%	.
Cc1ccsc1CN(C(=O)c1ccc(OCC(C)C)cc1)C1CCS(=O)(=O)C1 (centres undefined)	.	1%	.	.	.
CCOC(=O)c1c(N)sc2c1CCC(CC)C2 (centres undefined)	-12%	1%	.	0%	0%
CC(C(=O)NCC1CCCCC1)N1CCN(S(=O)(=O)c2cccs2)CC1 (centres undefined)	?	-10%	9.3µM*	5%	.
CCOC(=O)CN1C(=O)S/C(=C/c2ccc(N3CCCCC3)o2)C1=O	88%	-9%	45%	-12%	-3%
COc1cccc(C(=O)N(c2ccccc2)C2C=CS(=O)(=O)C2)c1 (centres undefined)	4%	-5%	7%	20%	.
COC(=O)c1scc(C)c1N/N=C(\C)c1ccc(F)cc1F	2.1µM*	5%	.	3%	-1%
COc1ccc(NC(=O)CSCc2ccc(C)cc2)cc1	23%	3%	5%	-23%	.
CCCS(=O)(=O)c1c(S(=O)(=O)CCC)c2ccccn2c1C(=O)OC	.	28µM*	2%	-7%	-100%
O=C(O)C(Cc1cc(I)c(O)c(I)c1)c1ccccc1 (centres undefined)	?	.	-4%	.	.
OCCN(CCO)c1nc(N2CCCCC2)c2nc(N(CCO)CCO)nc(N3CCCCC3)c2n1	3.3µM*	-3%	2.1µM*	0%	-10%
OCC#CCSc1nnc(-c2ccncc2)o1	0.29µM*	?	16%	8%	-3%
COC(=O)C1=C(C)N(c2ccc(OC)c(OC)c2)C(=O)/C1=C\c1ccco1	7%	16µM*	?	-15%	6%
CCOC(=O)N1CCC(NS(=O)(=O)c2ccc3c(c2)OCC(=O)N3)CC1	?	1%	31%	-2%	?
CS(=O)(=O)N(CC(=O)N1CCN(C(c2ccccc2)c2ccccc2)CC1)C1CCCCC1	2.6µM*	1%	.	-19%	-1%
CCCC[N+]12CCC(CC1)C(=C(c1ccccc1)c1ccccc1)C2	0.74µM*	-28%	1.3µM*	5%	0%
CC(C)[C@@]1(NC(=O)[C@@H]2C[C@@H]3c4cccc5[nH]cc(c45)C[C@H]3N(C)C2)O[C@@]2(O)[C@@H]3CCCN3C(=O)[C@H](Cc3ccccc3)N2C1=O	1.9µM*	-14%	1.9µM*	0%	-1%
CC(=O)N1c2c(cc(Br)cc2S(=O)(=O)N2CCN(C(=O)c3ccco3)CC2)CC1C (centres undefined)	.	-22%	10µM*	-3%	-2%
CCNc1nc2c(c(=O)n(C)c(=O)n2C)n1Cc1ccc(Cl)cc1	?	-19%	-7%	-9%	-4%
C=CCSc1nnc(-c2sc(-c3ccccc3)nc2C)n1C	16%	-13%	-8%	16%	-12%
CN(CC(=O)Nc1ccc(F)cc1)C(=O)C1CCCC1	19%	0%	-9%	-3%	.
